# From PubChem BioAssay AID485364 (National Center for Advancing Translational Sciences (NCATS), 2010)
# The campaign covered roughly 360,000 compounds. About 11,000 (3.1%) were called active. Entries that show only a call come without a potency. Inconclusive results (about 4%) are left out. The call rests on the fitted dose curve; in most records, active means well fitted inhibition curve with a large enough effect; inconclusive means small, poorly fitted or top-dose-only effect; inactive means no such curve, though single readings can be large or run the other way. This excerpt belongs to a sample that is enriched for actives.
# Target: Schistosoma mansoni thioredoxin glutathione reductase (TGR) (UniProt Q962Y6)
# Experiment: qHTS Assay for the Inhibitors of Schistosoma Mansoni Peroxiredoxins; further: nearly all actives have a fitted effect of over 60% in size
# Conditions: purified TGR, DTNB reduction, TNB absorbance 405 nm; series mostly up to 114 µM
# Source text: Schistosomiasis is a major neglected tropical disease that currently affects over 200 million. It is caused by different species of flatworms, such as Schistosoma mansoni. Over the last century, drugs to treat the disease have evolved from potassium antimonyl tartrate, artemisinin, oxamniquine, to praziquantel, with praziquantel remaining the universally-used single drug of choice over the past three decades. However, transmission rates have changed little with praziquantel, and there is evidence for the development of drug resistant parasites. Because there is currently no suitable alternative therapy available, there is an urgent need to identify new targets and drugs for schistosomiasis treatment. Thioredoxin glutathione reductase (TGR), one uniquely positioned S. mansoni enzyme, has been identified as a major component of the worms' distinct and compressed antioxidant "firewall". TGR is a multifunctional enzyme that catalyzes the interconversion between reduced and oxidized forms of both glutathione (GSH) and thioredoxins, thus making it an attractive new antiparasitic target. Recently, a quantitative high-throughput screen of the NIH Molecular Libraries Small Molecule Repository (MLSMR, ~71K at the time of the screen in 2007) was performed using an assay that targeted both TGR and peroxiredoxin2 (Prx2, an H2O2-reducing enzymatic component of the S. mansoni redox "firewall") by following the decrease of NADPH fluorescence. […] Additional mechanistic link between exogenous NO donation and parasitic injury for the oxadiazole-2-oxide class of compounds was also expanded and better defined. Although the screen addressed both TGR and Prx2, the assay required post-screen target deconvolution for further characterization of the actives. In addition, the fluorescence assay was also subject to fluorescence interference from compound library members. We have developed a 1536-well-based kinetic HTS assay to address TGR alone. The assay followed the reduction of 5, 5'-dithiobis (2-nitrobenzoic acid) (DTNB) (Ellman's reagent) by NADPH and measured the increase in absorbance at 412 nm of the reaction product, TNB. […] This assay format can be used to screen the current MLSMR collection (with >300K compounds available) to find novel TGR inhibitors. Furoxan is a good choice to serve as a positive control in the primary HTS assay.
# Three microliters of reagents (100 uM NADPH and 20 nM TGR or 100 uM NADPH as no-enzyme control) were dispensed into 1,536-well black clear-bottomed plates. Compounds (23 nL) were transferred via Kalypsys pin tool equipped with 1536-pin array (10 nL slotted pins, V&P Scientific, San Diego, CA). The plates were then be incubated for 15 min at room temperature, and 1 uL aliquot of 500 uM NADPH were added, immediately followed by a 1 uL aliquot of 15 mM DTNB to start the reaction. The plate was transferred to a ViewLux high-throughput CCD imager (Perkin-Elmer, Wellesley, MA) where kinetic measurements of the TNB absorbance were acquired using a 405 excitation filter. Throughout the screen, reagent bottles and all liquid lines were made light-tight to minimize reagent degradation. All screening operations were performed on a fully integrated robotic system (Kalypsys, San Diego, CA) containing one RX-130 and two RX-90 anthropomorphic robotic arms (Staubli, Duncan, SC). Library plates were screened starting from the lowest and proceeding to the highest concentration, and a "double-dipping" step of the highest concentration was required to access higher concentrations of compounds. Vehicle-only plates, with DMSO being pin-transferred to the entire column 5-48 compound area, were inserted uniformly at the beginning and the end of each library in order to monitor for and record any shifts in the background, which can be affected by reagent dispensers or loss in enzyme activity overtime. […]
# Potency means the concentration at half of the fitted maximal effect.
row,SMILES,Potency
1,COc1ccc(Cc2nc3ccc(C(=O)NCc4ccc(OC)cc4OC)cc3o2)cc1,inactive
2,CCOC(=O)c1ccc(N2C(=O)c3[nH]nc(-c4ccccc4)c3C2c2ccc(C(C)C)cc2)cc1 (configuration not stated),inactive
3,O=C(COc1ccccc1)OCc1cc(=O)n2nc(-c3cccs3)sc2n1,inactive
4,Cc1ccc(CCNC(=O)c2ccc(CNS(=O)(=O)c3ccc(C)cc3)cc2)cc1,inactive
5,O=C(Nc1ccc(N2CCCC2=O)cc1)c1cncc(Br)c1,inactive
6,C#CCOc1ccc(C2CC(=O)Nc3c2c(C)nn3-c2nc(C)cc(C)n2)cc1 (configuration not stated),inactive
7,COc1cc2c(cc1OC)CC1(CCCCC1)N=C2,inactive
8,CCOc1cccc(C(=O)Nc2nnc(S(=O)(=O)N(C)c3ccc(C)cc3)s2)c1,inactive
9,Cc1nnc(SCC(N)=O)n1CC1CCCO1 (configuration not stated),inactive
10,C=CCn1c(SCC(=O)NCCCO)nc2sc3c(c2c1=O)CCC3,inactive
11,O=C(CSc1ccsc1[N+](=O)[O-])N1CCCCC1,31.6 µM (active)
12,CC(C)CNC(=O)COC(=O)/C=C/c1ccco1,inactive
13,Cc1ccc(CC2CC(=O)N(c3ccc4c(c3)OCCO4)C2=O)cc1 (configuration not stated),inactive
14,O=C(COc1ccc(Cl)cc1)Nc1ccc(-c2nc3cc(Cl)ccc3o2)c(O)c1,inactive
15,Cc1oc2ncnc(N3CCCCC3)c2c1C(=O)N1CCN(c2cccc(Cl)c2)CC1,inactive
16,CCOc1ccc(-n2c(SCC(N)=O)nnc2-c2ccco2)cc1,inactive
17,O=C(NCCc1ccccc1)c1ccc2c(c1)N(Cc1ccc(F)cc1)C(=O)c1ccccc1S2(=O)=O,inactive
18,NC(=O)CC[C@@H]1NC(=O)[C@H](CO)NC(=O)c2cc([N+](=O)[O-])cc(I)c2NCC[C@@H](C(N)=O)NC1=O,inactive
19,COc1ccccc1NC(=O)c1cc(S(=O)(=O)NCCc2ccccc2)ccc1F,inactive
20,Cc1nnc(SCC2=C(C(=O)O)N3C(=O)C(NC(=O)Cn4nc(C)c(Cl)c4C)C3SC2)s1 (configuration not stated),10 µM (active)
21,COC(=O)CNC(c1ccccc1Cl)c1cc(Br)ccc1NC(=O)CCN1CCOCC1 (configuration not stated),25.1 µM (active)

row,SMILES,Potency
1,CCc1cccc(C)c1NC(=O)CSc1nnc(-c2ccco2)n1N,inactive
2,Oc1c(C(c2ccccn2)N2CCOCC2)ccc2cccnc12 (configuration not stated),0.794 µM (active)
3,CCOC(=O)c1ccc(NC2=CC(c3ccc(OCC)cc3)N(c3ccc(C(=O)OCC)cc3)C2=O)cc1 (configuration not stated),inactive
4,C=CCNc1cnn(-c2ccc(C)cc2)c(=O)c1Cl,inactive
5,CCCCn1c(SCC(=O)N2CCC(C(=O)OCC)CC2)nc2cc(S(N)(=O)=O)ccc21,inactive
6,CCOc1ccc(C2C(=O)N(C3CCCCC3)CC(=O)N2CCC2=CCCCC2)cc1OC (configuration not stated),inactive
7,C=CCn1c(SCC(=O)NCC2CCCO2)nc2sc(C)c(C)c2c1=O (configuration not stated),inactive
8,CCOC(=O)c1ccc(NC(=O)c2c(NCc3cccs3)sc3c2CCCC3)cc1,inactive
9,Cc1ccc2c(=O)c(C(=O)c3ccc(Cl)cc3)cn(CC(=O)NC3CCCCC3)c2n1,inactive
10,Cc1ccc(C(=O)Oc2ccc(C(=S)N3CCOCC3)cc2)cc1,inactive
11,O=C(Nc1nonc1-c1ccc(Cl)cc1)c1ccco1,inactive
12,CC(=O)c1ccc(NS(=O)(=O)c2ccc(-c3cc(C)no3)s2)cc1,inactive
13,COc1ccc(-c2nc(CN3CCN(c4ncccn4)CC3)c(C)o2)cc1C,inactive
14,CC1(C)CCSC(/C=C/c2ccccc2)=N1,17.8 µM (active)
15,O=C(CCSCc1ccccc1F)N1CCN(c2ccc(Cl)cc2)CC1,inactive
16,CC(C)c1ccc(NC(=O)Cn2nnc(C(=O)NCCc3ccccc3)c2N)cc1,inactive
17,COc1ccccc1N1CCN(c2ncnc3onc(-c4cccc(Cl)c4)c23)CC1,inactive
18,COc1ccc(/C(C)=N/NC(=O)c2ccc3nc[nH]c3c2)cc1,inactive
19,CCC1(CC)Cc2ccccc2-c2nc(CCl)[nH]c(=O)c21,3.16 µM (active)
20,CCOC(=O)c1c(-c2ccccc2)oc2ccc(OC(=O)N(C)C)cc12,inactive
21,CCOC(=O)c1ccc(NC(=O)CCn2c(=O)oc3ccccc32)cc1,inactive

row,SMILES,Potency
1,Cc1ccc(CNC(=O)C(=O)c2cn(CC(=O)N3CCOCC3)c3ccccc23)cc1,inactive
2,Cc1ccc(NC(=O)O/N=C/c2cccc([N+](=O)[O-])c2)cc1,inactive
3,COc1cc(-c2noc(-c3ccc(N4CCCC4)c([N+](=O)[O-])c3)n2)cc(OC)c1OC,inactive
4,COC(c1ccccc1)c1nnc(CCC(=O)N2CCN(CCOc3ccccc3)CC2)o1 (configuration not stated),inactive
5,COc1cccc(N2C(=O)CC(N3CCN(S(=O)(=O)c4ccccc4)CC3)C2=O)c1 (configuration not stated),39.8 µM (active)
6,CCOC(=O)C1CCCN(C(=O)c2ccc(CS(=O)(=O)c3ccc(Br)cc3)o2)C1 (configuration not stated),20 µM (active)
7,CC(Nc1ccc(-c2nc(-c3ccco3)no2)cc1[N+](=O)[O-])c1ccccc1 (configuration not stated),31.6 µM (active)
8,CC(C)(C)OC(=O)N1CCC(c2c(C(=O)N3CCN(c4cccc(Cl)c4)CC3)cnn2-c2cccc(Cl)c2)CC1,inactive
9,Cc1ccc(C)c(NC(=O)CSC2=Nc3ccccc3N=C(c3ccc(F)cc3)C2)c1,inactive
10,CCOC(=O)C1CCCN(CC(=O)Nc2cc(C)c3c(=O)oc4ccccc4c3n2)C1 (configuration not stated),inactive
11,Cc1cnc(CN(C)C(=O)CC2C(=O)NCCN2Cc2cccc(F)c2F)[nH]1 (configuration not stated),inactive
12,Cc1ccc(Sc2cc(C(=O)c3ccccc3C(=O)O)ccc2[N+](=O)[O-])cc1,inactive
13,O=C(Nc1ccc(C(=O)O)cc1)/C(=C\c1ccccc1)NC(=O)c1ccc(Br)cc1,inactive
14,N#Cc1cccc(CN2CCC(=O)N(CCO)CC2)c1,inactive
15,COc1ccccc1NC(=O)c1cc(C2CC2)nc2c1c(C)nn2-c1ccc(C)cc1,inactive
16,CCCCN1C(=O)c2[nH]nc(-c3ccccc3O)c2C1c1cccc(OCc2ccccc2)c1 (configuration not stated),inactive
17,CNC(=O)NC(=O)CSc1nnc(-c2ccc(F)cc2)n1CC1CCCO1 (configuration not stated),inactive
18,Cc1cccc(N2CCN(C(=O)c3ccc4c(c3)CCN4S(=O)(=O)c3ccccc3)CC2)c1C,inactive
19,CCCCS(=O)(=O)c1oc(-c2cccs2)nc1S(=O)(=O)c1ccccc1,0.501 µM (active)
20,C=C(Br)CN1CCN(CC(=C)Br)CC1,10 µM (active)
